# Test results published in PubChem BioAssay (Tox21).
# Values joined by “and” are separate entries in the source; they are usually repeats but may differ in a detail not shown here. Identical values can stand only once. Records with an inconclusive call do not appear. Entries that show only a call come without a potency. More than one record can exist for a structure, and the calls need not agree. Active and inactive are the calls of the source. Calls follow the shape of the dose curve; as a rule, active = well fitted curve in the direction sought with a large enough effect in the repeat runs; inconclusive = weak or mixed curves; inactive = no such curve, though single readings can be large; an effect the other way counts as inactive or inconclusive.
# Legend:
# [1] = A CellTox Green Cytotoxicity Assay to monitor cytotoxicity in HEK293 cells - 40 hour (AID 1224871); also: nearly all actives have a fitted effect of over 45% in size
# In short: (§1)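 Homogeneous no-lysis format: HEK293 cell suspension mixed with CellTox Green reagent, seeded, incubated 5 h at 37 C/5% CO2, then dosed by pintool with compound in DMSO.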
# [2] = qHTS RealTime-Glo MT Cell Viability Assay in HEK293 cells - 16 hour (AID 1224872); also: nearly all actives have a fitted effect of over 50% in size; as to activity change, negative = cytotoxicity: top concentration of the series differs between compounds
# In short: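 Luminescence generated by NanoLuc from substrate produced by living HEK293 cells served as the viability signal. Each value reflects the reading at its stated time point during continuous 40 h compound exposure at 37 C.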
# [3] = qHTS RealTime-Glo MT Cell Viability Assay in HepG2 cells - 8 hour (AID 1224873); also: nearly all actives have a fitted effect of over 55% in size
# In short: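 HepG2 cells mixed with RealTime-Glo MT reagents (NanoLuc plus cell-permeant prosubstrate) were seeded at 600 cells/well, incubated 5 h at 37 C/5% CO2, then pinned with compounds in DMSO; nonlytic luminescence tracked viability during 40 h treatment.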
# [4] = qHTS RealTime-Glo MT Cell Viability Assay in HEK293 cells - 40 hour (AID 1224874); conditions: RealTime-Glo luminescence; max response: stronger effect = lower value; also: nearly all actives have a fitted effect of over 50% in size
# In short: (§2)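 Measured as luminescence from the same continuously cultured HEK293 wells at successive time points (0, 8, 16, 24, 32, 40 h) after compound addition. Reagent present from seeding; dosing at 5 h; incubation 37 C.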
# [5] = A CellTox Green Cytotoxicity Assay to monitor cytotoxicity in HEK293 cells - 24 hour (AID 1224875); also: nearly all actives have a fitted effect of over 45% in size; as to activity change: series mostly up to about 77 µM
# In short: as §1
# [6] = A CellTox Green Cytotoxicity Assay to monitor cytotoxicity in HepG2 cells - 16 hour (AID 1224876); also: nearly all actives have a fitted effect of over 45% in size
# In short: (§3)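 Fluorescent DNA-binding dye, 600 HepG2 cells/well, 5 h preincubation then compound in DMSO; same plates read at 0–40 h, 37 C.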
# [7] = qHTS RealTime-Glo MT Cell Viability Assay in HepG2 cells - 32 hour (AID 1224877); also: nearly all actives have a fitted effect of over 55% in size
# In short: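 Tox21 10K library screened in qHTS format on HepG2 cells carrying RealTime-Glo reagents. Compounds were added after a 5 h preincubation, and the luminescent signal from continuous culture was measured repeatedly during 40 h treatment.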
# [8] = A CellTox Green Cytotoxicity Assay to monitor cytotoxicity in HepG2 cells - 24 hour (AID 1224878); also: nearly all actives have a fitted effect of over 45% in size
# In short: as §3
# [9] = A CellTox Green Cytotoxicity Assay to monitor cytotoxicity in HepG2 cells - 40 hour (AID 1224879); also: nearly all actives have a fitted effect of over 40% in size
# In short: as §3
# [10] = qHTS RealTime-Glo MT Cell Viability Assay in HEK293 cells - 0 hour (AID 1224880); also: nearly all actives have a fitted effect of over 45% in size; as to activity change, negative = cytotoxicity: top concentration of the series differs between compounds
# In short: as §2
# Potency is read from the fitted curve at half-maximal effect.
structure (smiles),measurement,setting,value
CC(C)(C)c1ccc(C(=O)CCCN2CCC(OC(c3ccccc3)c3ccccc3)CC2)cc1,Potency,[1],23.9 µM (active)
same,Potency,[2],8.49 µM (active)
same,Potency,[3],19 µM (active)
same,Potency,[4],9.52 µM (active)
same,Potency,[5],21.3 µM (active)
same,Potency,[6],23.9 µM (active)
same,Potency,[7],19 µM (active)
same,Potency,[8],23.9 µM (active)
same,Potency,[9],19 µM (active)
same,Potency,[10],inactive
CSc1ccc(C(=O)c2[nH]c(=O)[nH]c2C)cc1,Potency,[1],inactive
same,Potency,[2],inactive
same,Potency,[3],inactive
same,max response,[4],2.74% (inactive)
same,Potency,[5],inactive
same,Potency,[6],inactive
same,Potency,[7],inactive
same,Potency,[8],inactive
same,Potency,[9],inactive
same,Potency,[10],inactive
COc1cccc(N)c1,Potency,[1],inactive
same,Potency,[2],inactive
same,Potency,[3],inactive
same,max response,[4],-1.08% (inactive)
same,Potency,[5],inactive
same,Potency,[6],inactive
same,Potency,[7],inactive
same,Potency,[8],inactive
same,Potency,[9],inactive
same,Potency,[10],inactive
CC(C)(C)C(=O)OCOC(=O)[C@@H]1N2C(=O)[C@@H](NC(=O)[C@H](N)c3ccccc3)[C@H]2SC1(C)C,Potency,[1],inactive
same,Potency,[2],inactive
same,Potency,[3],inactive
same,max response,[4],5.37% (inactive)
same,Potency,[5],inactive
same,Potency,[6],inactive
same,Potency,[7],inactive
same,Potency,[8],inactive
same,Potency,[9],inactive
same,Potency,[10],inactive
Nc1cc(C(F)(F)F)ccc1S,Potency,[1],inactive
same,Potency,[2],inactive
same,Potency,[3],inactive
same,max response,[4],3.21% (inactive)
same,Potency,[5],inactive
same,Potency,[6],inactive
same,Potency,[7],inactive
same,Potency,[8],inactive
same,Potency,[9],inactive
same,Potency,[10],inactive
C[C@]12CCC(=O)C=C1CC[C@@H]1[C@@H]2[C@@H](O)C[C@@]2(C)[C@H]1CC[C@]2(O)C(=O)COC(=O)CCC(=O)O,Potency,[1],inactive
same,Potency,[2],inactive
same,Potency,[3],inactive
same,max response,[4],-8.8% (inactive)
same,Potency,[5],inactive
same,Potency,[6],inactive
same,Potency,[7],inactive
same,Potency,[8],inactive
same,Potency,[9],inactive
same,Potency,[10],10.7 µM (active)
Cc1cc(N)c(S(=O)(=O)O)cc1Cl,Potency,[1],inactive
same,Potency,[2],inactive
same,Potency,[3],inactive
same,max response,[4],1.42% (inactive)
same,Potency,[5],inactive
same,Potency,[6],inactive
same,Potency,[7],inactive
same,Potency,[8],inactive
same,Potency,[9],inactive
same,Potency,[10],inactive
CC(NN)c1ccccc1 (stereo not drawn),cytotoxicity increase,[1],-15.6% [at 15.8 µM] (inactive)
same,"activity change, negative = cytotoxicity",[2],0.13% [at 15.8 µM] (inactive)
same,"viability change, negative = cytotoxic",[3],-0.527% [at 15.8 µM] (inactive)
same,max response,[4],2.41% (inactive)
same,activity change,[5],"-7.33% [at 15.8 µM, stronger effect = higher value] (inactive)"
same,cytotoxicity increase,[6],-2.37% [at 15.8 µM] (inactive)
same,"activity change, negative = cytotoxic",[7],1.72% [at 15.8 µM] (inactive)
same,cytotoxicity,[8],-5.39% [at 15.8 µM] (inactive)
same,cytotoxicity increase,[9],0.373% [at 15.8 µM] (inactive)
same,"activity change, negative = cytotoxicity",[10],-4.11% [at 15.8 µM] (inactive)
COC(=O)C1=C(C)NC(C)=C(C(=O)OCC(C)C)C1c1ccccc1[N+](=O)[O-] (stereo not drawn),Potency,[1],49 µM (active) and inactive
same,Potency,[2],38.9 µM (active)
same,Potency,[3],43.6 µM (active)
same,Potency,[4],19.5 µM (active) and 23.9 µM (active)
same,Potency,[5],inactive
same,Potency,[6],inactive
same,Potency,[7],49 µM (active)
same,Potency,[8],inactive
same,Potency,[9],inactive
same,Potency,[10],21.3 µM (active)
CCCCCCCCCCCC[N+](C)(C)CCCCCCCCCCCC,Potency,[1],17.4 µM (active)
same,Potency,[2],11 µM (active)
same,Potency,[3],12.3 µM (active)
same,Potency,[4],3.89 µM (active)
same,Potency,[5],15.5 µM (active)
same,Potency,[6],9.77 µM (active)
same,Potency,[7],7.76 µM (active)
same,Potency,[8],7.76 µM (active)
same,Potency,[9],7.76 µM (active)
same,Potency,[10],inactive
CCCCc1oc2ccc(NS(C)(=O)=O)cc2c1C(=O)c1ccc(OCCCN(CCCC)CCCC)cc1,Potency,[1],19 µM (active)
same,Potency,[2],10.7 µM (active)
same,Potency,[3],21.3 µM (active)
same,Potency,[4],8.49 µM (active)
same,Potency,[5],19 µM (active)
same,Potency,[6],21.3 µM (active)
same,Potency,[7],9.52 µM (active)
same,Potency,[8],19 µM (active)
same,Potency,[9],9.52 µM (active)
same,Potency,[10],inactive
Oc1cccc2cc3cccc(O)c3c(O)c12,Potency,[1],inactive
same,Potency,[2],inactive
same,Potency,[3],inactive
same,max response,[4],0.771% (inactive)
same,Potency,[5],inactive
same,Potency,[6],inactive
same,Potency,[7],inactive
same,Potency,[8],inactive
same,Potency,[9],inactive
same,Potency,[10],inactive
O=C(O)c1c(Cl)cccc1Cl,Potency,[1],inactive
same,Potency,[2],inactive
same,Potency,[3],inactive
same,max response,[4],1.14% (inactive)
same,Potency,[5],inactive
same,Potency,[6],inactive
same,Potency,[7],inactive
same,Potency,[8],inactive
same,Potency,[9],inactive
same,Potency,[10],inactive
O=c1[nH]cnc2nc[nH]c12,Potency,[1],inactive
same,Potency,[2],inactive
same,Potency,[3],inactive
same,max response,[4],3.71% (inactive)
same,Potency,[5],inactive
same,Potency,[6],inactive
same,Potency,[7],inactive
same,Potency,[8],inactive
same,Potency,[9],inactive
same,Potency,[10],inactive
NC(=O)NS(=O)(=O)c1ccc(N)cc1,Potency,[1],inactive
same,Potency,[2],inactive
same,Potency,[3],inactive
same,max response,[4],2.7% (inactive)
same,Potency,[5],inactive
same,Potency,[6],inactive
same,Potency,[7],inactive
same,Potency,[8],inactive
same,Potency,[9],inactive
same,Potency,[10],inactive
Cc1cccc(CN2CCN(C(c3ccccc3)c3ccc(Cl)cc3)CC2)c1 (stereo not drawn),Potency,[1],inactive
same,Potency,[2],inactive
same,Potency,[3],inactive
same,max response,[4],-13.7% (inactive)
same,Potency,[5],inactive
same,Potency,[6],inactive
same,Potency,[7],inactive
same,Potency,[8],inactive
same,Potency,[9],inactive
same,Potency,[10],inactive
CCCCCCCCCCC=O,Potency,[1],inactive
same,Potency,[2],inactive
same,Potency,[3],inactive
same,max response,[4],2.14% (inactive)
same,Potency,[5],inactive
same,Potency,[6],inactive
same,Potency,[7],inactive
same,Potency,[8],inactive
same,Potency,[9],inactive
same,Potency,[10],inactive
CCCCCCCC(=O)[O-].CCCCCCCC(=O)[O-].[Zn+2],Potency,[1],inactive
same,Potency,[2],inactive
same,Potency,[3],inactive
same,max response,[4],9.04% (inactive)
same,Potency,[5],inactive
same,Potency,[7],inactive
same,Potency,[8],inactive
same,Potency,[9],inactive
